Screens: PubChem, National Center for Advancing Translational Sciences (NCATS)
HCMV inh – qHTS Assay for inhibitors of the human cytomegalovirus (HCMV) | HFF cells, HCMV-luciferase reporter, 72 h; active compounds read low | activity change, negative = inhibition, % at 57.5 µM | hit rate 4.5% among 410,000; in the data active = activity change below about -60%; inconclusive = no clear call, values can overlap the other calls; inactive = above about -39%
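After 16 h attachment at 37C, HFF cells received test compound and HCMV-luciferase (1 PFU/cell); reporter luminescence read 72 h later, data normalized against buffer-only and known inhibitor Salinomycin.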
LASV entry inh – qHTS for Inhibitors of binding or entry into cells for Lassa Virus | Lassa virus pseudotype entry inhibition, cell reporter | Potency, µM (doses to about 37.9 µM), without a hit: at the highest dose activity change, negative = inhibition, actives largely listed as inhibitors | hit rate 1.2% among 300,000 | AID 540256, 2011; calls by dose curve; tested in HEK293 cells; also: potency is read from the fitted curve at half-maximal effect; nearly all actives have a fitted effect of over 50% in size
MARV entry inh – qHTS for inhibitors of binding or entry into cells for Marburg Virus | Potency, µM (doses to about 37.8 µM), inactives show at the top dose activity change, negative = inhibition, actives largely listed as inhibitors | hit rate 1.8% among 300,000 | Marburg virus pseudotyped entry inhibition, cell reporter; calls by dose curve; tested in HEK293 cells; also: potency is read from the fitted curve at half-maximal effect
FMDV inh – High Throughput Screening for Foot and Mouth Disease Virus Antivirals; FMDV antiviral cell-based qHTS; Potency, µM (top dose mostly 57.9 µM), without a hit: at the highest dose activity change, negative = inhibition, most hits filed as inhibitors; hit rate 1.2% among 410,000; calls by dose curve; tested in HEK293T cells; also: read-out not given here; potency is read from the fitted curve at half-maximal effect; nearly all actives have a fitted effect of over 45% in size
* hit, by the source's call; ? = inconclusive; / = no result shown; + = active, no number; ! = not active in a repeat; [ ] = dose if it differs, or a comment. Most compounds without a hit are left out; they make up all but 6.2% or so of the library. % is scaled to controls: 0 for no effect and ±100 for the full control effect.

SMILES	HCMV inh	LASV entry inh	MARV entry inh	FMDV inh
Cc1cc(-c2onc(C)c2C(=O)Nc2ccc(C(F)(F)F)cc2)no1	0.2	3.0%	0.2%[46.1 µM]	-2.7%
Cc1ccc(C(C)(C)C)cc1S(=O)(=O)N1CC(=O)Nc2ccccc21	-11.9	?	10µM*	-4.7%
COc1ccc(OC)c(C2CC(=O)Nc3n[nH]c(-c4ccccc4)c32)c1 (stereo not given)	76.2	?	?	-18.6%
COc1ccc(CC(=O)Nc2cccc(S(=O)(=O)N3CCOCC3)c2)cc1OC	-66.1*	/	/	?
CCOC(=O)N1CCN(C(=O)c2ccc3nc4ccc(Cl)cc4c(=O)n3c2)CC1	-97.2*	?	?	1.0%
Cc1cccc2cc(C#N)c(SCC(=O)N3CC(=O)Nc4ccccc43)nc12	-96.5*	?	?	?
O=C(C1CC1)N1CCC(Oc2cccc(C(=O)N3CCCCC3CCO)c2)CC1 (stereo not given)	-2.6	/	/	13.2%
Cc1cccc(C)c1OCC(O)CN1CCN(C(=O)c2ccccc2)CC1 (stereo not given)	2.0	/	/	-21.0%
CN(CC(=O)NCCc1ccc(S(N)(=O)=O)cc1)Cc1c(F)cccc1Cl	2.1	/	0.2%[46.1 µM]	-4.2%
N=c1c2c(-c3ccccc3)c(-c3ccccc3)n(Cc3ccccc3)c2ncn1CCCn1ccnc1	-74.0*	?	?	-26.5%
O=C(CN(C(=O)c1nsc(Cl)c1Cl)c1ccc(F)cc1)NC1CCCC1	16.8	5.2%	?	14.7%
Cc1ccccc1OCC(=O)Nc1ccc2nc(SCC(=O)N3CCOCC3)sc2c1	-78.2*	6.7%[46.1 µM]	-19.6%[46.1 µM]	28.2µM*
COc1ccc(NC(=O)N2CC[C@@]3(CCCN(C(=O)c4ccc(OC)cc4)C3)C2)cc1	/	/	/	6.0%
Cc1onc(-c2ccccc2)c1C(=O)Nc1ccc(OC(C)C)cc1	-29.3	/	/	0.708µM*
Nc1ncnc2c1ncn2[C@@H]1O[C@H](CNC(=O)[C@@H]2C[C@H](F)CN2)[C@@H](O)[C@H]1O	7.8	/	/	-18.6%
Fc1ccc(CCNC(=S)Nc2ccc(F)c(Cl)c2)cc1	-65.7*	?	4.3%[46.1 µM]	-28.9%
COC1CCC(OC2CC(C3(C)CCC4(CC(O)C(C)C(C(C)/C=C(\C)C(=O)C(C)CC(C)C(=O)O)O4)O3)OC3(OC(C4OC(O)(CO)C(C)CC4C)CC3C)C2C)OC1C (stereo not given)	-97.6*	0.316µM*	?	17.8µM*
CCOC(=O)C1=C(O)/C(=C\c2cccs2)N=C1C	12.9	12.6%	-4.3%	11.4%
COc1ccc(-c2cc(C(F)(F)F)nc(SCC(=O)N3CCOCC3)n2)cc1OC	11.0	-26.3%	-7.1%	-25.0%
O=C(Nc1ccc(Br)cc1)c1cccc(OC(=S)N2CCOCC2)c1	-76.8*	?	?	?
CCOC(=O)N1CCc2c(sc3c2c(=O)n(-c2ccc(Cl)cc2)c(=O)n3Cc2cccc(C)c2)C1	-13.7	11.4%[46.1 µM]	2.6%[46.1 µM]	-6.9%
C[C@@H](O)C(C(=O)N1CCNCC1)n1cc([C@@H](N)CCCCN)nn1 (stereo not given in full)	1.9	/	/	-19.6%
Cc1nnc(NC(=O)c2nc(SCc3ccccc3F)ncc2Cl)s1	30.9	-0.6%[46.1 µM]	-11.5%[46.1 µM]	-23.5%
COC(=O)C1=C(c2ccccc2)c2ccccc2S(=O)(=O)N1CC(=O)Nc1ccc(F)c(F)c1	-30.4	11.2µM*	?	-13.2%
Cc1ncc(CO)c(CNc2ccc(Oc3ccccc3)cc2)c1O	-70.1*	?	-26.5%[46.1 µM]	-26.3%
SMILES	HCMV inh	LASV entry inh	MARV entry inh	FMDV inh
O=C(c1cccc(Cl)c1)C1CCCN(Cc2cccc3cnccc23)C1 (stereo not given)	-71.1*	-7.1%	?	?
CCc1ccc2c(c1)c(=O)c(C(=O)c1ccccc1)cn2CC(=O)Nc1ccc(C)c(Cl)c1	-68.6*	-5.3%[46.1 µM]	1.0%[46.1 µM]	-4.6%
Cc1ccccc1C(O)(Cc1ccccc1)C1CN2CCC1CC2 (stereo not given)	-18.5	?	?	-25.3%
CNC(=O)CC(=O)Nc1ccccc1C(=O)O	61.9	16.0%	18.9%	-21.8%
COc1ccc(N(CC(=O)NCc2ccc(C)cc2)S(=O)(=O)c2c(C)[nH]c(=O)[nH]c2=O)cc1	+!	12.1%[46.1 µM]	8.1%[46.1 µM]	-13.1%
O=C(CCC1CCCC1)N1CCc2c([nH]c3ccccc23)C1c1ccc(F)cc1 (stereo not given)	-84.4*	5.01µM*	/	-19.9%
O=C(NCc1cccc(Cl)c1)c1cccc(OC2CCN(C(=O)C3CC3)CC2)c1	-70.2*	?	?	15.8µM*
CC1(C)C2CCC(C2)C1C/C=N/NC(N)=S (stereo not given)	-72.9*	0.7%	?	?
Cc1nn(C)c(C)c1NC(=O)COc1ccc(Cl)cc1Br	-93.1*	?	?	?
COc1cc2c(cc1OC)C(c1ccc(-c3ccc(Cl)c(Cl)c3)o1)=NCC2	-12.6	5.8µM*	5.8µM*	17.8µM*
COc1ccc(S(=O)(=O)N(C)CC(=O)NCCCn2ccnc2)cc1Cl	-13.6	-10.3%	?	-3.2%
Cc1cc(=O)[nH]c2ccc(S(=O)(=O)N3CCOCC3)cc12	10.4	-0.7%[46.1 µM]	?	-11.4%
O=C(CNC(=O)c1ccc(F)cc1)N/N=C/c1cc(Br)ccc1OC(=O)/C=C/c1ccco1	-77.1*	/	/	-7.2%
Cc1ccc(-n2ncc3c(N4CCCC4)ncnc32)c(C)c1	73.9	1.3%	7.6%	-22.3%
Cc1ccc(/C=C2\SC(=S)N(CCC(=O)NNC(=O)c3ccncc3)C2=O)cc1	16.2	13.2%	4.4%	-1.6%
CC(C)(C)c1ccc(-c2nnc(SCC(=O)NCC3CCCO3)n2N)cc1 (stereo not given)	-6.8	15.3%	?	6.4%
Cc1ccc(Oc2nnc(-c3cccs3)c3ccccc23)cc1C	-61.9*	-16.0%	?	?
Nc1c(C(=O)Nc2ccc(OC(F)(F)F)cc2)sc2nc(-c3ccncc3)ccc12	?	?	-8.9%[46.1 µM]	?
S=C(NCCCc1ccccc1)Nc1ccc(Cl)cc1	-97.6*	-27.4%	5.1%	0.8%
Nc1nc(NCc2ccco2)nn1-c1ccccc1	11.0	18.0%	28.4%	1.9%
COc1ccc(C2=NS(=O)(=O)N(C)C(C(=O)N3CCc4ccccc4C3)=C2)cc1OC	-27.9	/	/	28.2µM*
COCCNC(=O)c1cnn(-c2cccc(C)c2)c1-n1cccc1	+	18.8%[46.1 µM]	/	12.2%
CSCC[C@H](NC(=O)c1ccc(Cl)c([N+](=O)[O-])c1)c1nc2ccccc2[nH]1	23.0	-29.1%	10µM*	?
CCC(=O)N1CCc2cc(CNS(=O)(=O)c3c(C)cc(C)cc3C)ccc21	-35.3	-11.9%[46.1 µM]	/	3.8%
CCOC(=O)c1cc2ccc(OC)c(OC)c2c(=O)s1	-21.4	16.5%	2.9%	41.0%
Cc1cc(C)c2oc(C(=O)Nc3nnc(C(C)C)s3)cc(=O)c2c1	-66.4*	0.5%	8.1%	0.5%
Cc1ccc(S(=O)(=O)N(C)C(C)CCc2ccco2)cc1 (stereo not given)	-17.2	/	/	-22.3%
CN(C)CCCN(C(=O)c1ccc(C(=O)c2ccccc2)cc1)c1nc2cc3c(cc2s1)OCO3	?	11.2µM*	15.8µM*	?
